Screening data deposited in PubChem by several laboratories.
Rv3671c protease – inhibits the M. tuberculosis serine protease Rv3671c; inhibition, % at 5.96 µM; 320,000 tested, 0.048% active; AID 2606; in the data active = inhibition above about 38%;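 also: extracellular domain of Rv3671c used as enzyme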
Target sequence (P9WHR9 whole entry, looked up, the tested form may be a part): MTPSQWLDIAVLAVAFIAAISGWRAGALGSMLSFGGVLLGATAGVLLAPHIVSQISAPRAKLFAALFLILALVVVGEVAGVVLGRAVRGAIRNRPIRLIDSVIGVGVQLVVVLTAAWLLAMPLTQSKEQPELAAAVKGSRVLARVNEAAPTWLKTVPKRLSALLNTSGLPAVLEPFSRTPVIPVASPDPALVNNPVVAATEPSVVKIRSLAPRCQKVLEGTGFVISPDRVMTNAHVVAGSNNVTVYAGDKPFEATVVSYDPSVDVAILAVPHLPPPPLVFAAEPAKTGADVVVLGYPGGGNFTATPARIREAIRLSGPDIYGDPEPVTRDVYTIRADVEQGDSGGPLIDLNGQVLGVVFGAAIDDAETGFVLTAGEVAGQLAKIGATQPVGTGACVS
Mtb BioA inh – inhibitors of Mycobacterium tuberculosis BioA enzyme; purified M. tuberculosis BioA enzyme, plate reader; 360,000 tested, 0.096% active; inhibition, % at 9.99 µM; in the data active = inhibition above about 40%
GDH-TPI counter-1 – GDH-TPI coupled enzyme inhibition counter-screen | GDH-TPI coupled enzyme counterscreen, NADH absorbance | inhibition, % at 4.8 µM | 360,000 tested, 1.2% active; in the data active = inhibition above about 30%
Mtb FBA inh – inhibitors of M. tuberculosis fructose-bisphosphate aldolase | P9WQA3 | inhibition, % at 1 µM | purified M. tuberculosis FBA, fluorescence read-out | 360,000 tested, 2.3% active
FadD28 binding – blocks FadD28 binding to the bisubstrate probe; 360,000 tested, 0.22% active; fluorescence polarization; AID 588549; inhibition, % at 12.5 µM; in the data active = inhibition above about 8.5%, passing the limit was not always enough
Mtb FBA confirm – Mtb FBA inhibition, confirmed; 5,600 tested, 78% active; AID 651616; purified M. tuberculosis FBA, fluorescence read-out; inhibition, % at 1 µM; shares compounds with Mtb FBA inh
GDH-TPI counter-2 – inhibits GDH-TPI coupling enzymes, flagging Mtb FBA hits. shares compounds with Mtb FBA inh. GDH-TPI coupled enzyme counterscreen, fluorescence. inhibition, % at 1 µM. 5,600 tested, 81% active; in the data active = inhibition above about 10%
GDH-TPI DR – inhibits GDH-TPI coupling enzymes in dose response; shares compounds with Mtb FBA inh; GDH-TPI coupled enzyme assay, fluorescence, artifact counterscreen; IC50, µM; 170 tested, 79% active; call rule not given here
A number is an active result. In the library only some 3% were active in any assay of this set; here they are far more common. Rule as the data show it, unless noted: active = inhibition above about 27%; inactive = the rest.

Results for O=C(Nc1ccc([N+](=O)[O-])cc1)C1COc2ccccc2O1 (stereo unspecified) ?
Rv3671c protease: inactive; Mtb BioA inh: inactive; GDH-TPI counter-1: inactive; Mtb FBA inh: inactive; FadD28 binding: inactive

How did COc1ccc(CC(NC(C)=O)C(=O)NC2CCN(c3nc(C)cc(C)c3C#N)CC2)cc1OC (stereo unspecified) do in these assays?
Rv3671c protease: inactive; GDH-TPI counter-1: inactive; Mtb FBA inh: 31.1; FadD28 binding: inactive; Mtb FBA confirm: 161.7; GDH-TPI counter-2: 120.9

Results for CC(C)c1nc2oc3c(=O)[nH]cnc3c2c2c1COC(C)(C)C2 ?
Rv3671c protease: inactive; Mtb BioA inh: inactive; GDH-TPI counter-1: inactive; Mtb FBA inh: 43.7; FadD28 binding: inactive; Mtb FBA confirm: 195.6; GDH-TPI counter-2: 181.5

How did COc1ccc2cc3c(N)nn(C(=O)c4cccc(F)c4)c3nc2c1 do in these assays?
Rv3671c protease: inactive; GDH-TPI counter-1: inactive; Mtb FBA inh: inactive; FadD28 binding: inactive

How did C/C(=C\COc1ccc2ccc(=O)oc2c1)CC[C@@H](O)C(C)(C)O do in these assays?
Rv3671c protease: inactive; Mtb BioA inh: inactive; GDH-TPI counter-1: inactive; Mtb FBA inh: 83.1; FadD28 binding: inactive; Mtb FBA confirm: inactive; GDH-TPI counter-2: inactive

Results for O=C(N/N=C/c1cccc2ccccc12)c1cc2ccccc2o1 ?
Mtb BioA inh: inactive; GDH-TPI counter-1: inactive; Mtb FBA inh: inactive; FadD28 binding: inactive

What do the screens show for `O=C(COC(=O)c1ccccc1NCCO)Nc1cccc(S(=O)(=O)NC2=NCCCCC2)c1`?
Rv3671c protease: inactive; Mtb BioA inh: inactive; GDH-TPI counter-1: inactive; Mtb FBA inh: 53.2; FadD28 binding: inactive; Mtb FBA confirm: inactive; GDH-TPI counter-2: inactive

How did Cc1ccc2[nH]c3c(=O)n(Cc4ccncc4)cnc3c2c1 do in these assays?
Rv3671c protease: inactive; Mtb BioA inh: inactive; GDH-TPI counter-1: inactive; Mtb FBA inh: 28.9; FadD28 binding: inactive; Mtb FBA confirm: active; GDH-TPI counter-2: 182.0

What do the screens show for `CC(=O)N(C)C[C@H]1Oc2ncc(C#Cc3ccccn3)cc2C(=O)N([C@@H](C)CO)C[C@@H]1C`?
Mtb BioA inh: inactive

Results for CCCc1nc2oc3c(NCCOCCO)ncnc3c2c2c1COC(C)(C)C2 ?
Rv3671c protease: inactive; Mtb BioA inh: inactive; GDH-TPI counter-1: inactive; Mtb FBA inh: 81.8; FadD28 binding: inactive; Mtb FBA confirm: 95.8; GDH-TPI counter-2: 59.9

What do the screens show for `C#CCn1c(-c2cccs2)nc2ccccc21`?
Rv3671c protease: inactive; Mtb BioA inh: inactive; GDH-TPI counter-1: inactive; Mtb FBA inh: 68; FadD28 binding: inactive; Mtb FBA confirm: 61; GDH-TPI counter-2: 39

What do the screens show for `O=C(NCc1ccccc1)C1Cc2c(-c3ccc4c(c3)OCO4)ccnc2O1` (stereo unspecified)?
Mtb BioA inh: inactive; GDH-TPI counter-1: inactive; Mtb FBA inh: 65; FadD28 binding: inactive; Mtb FBA confirm: active; GDH-TPI counter-2: active

How did CCOC(=O)Nc1c2ccccc2nc2ccccc12 do in these assays?
Rv3671c protease: inactive; Mtb BioA inh: inactive; GDH-TPI counter-1: inactive; Mtb FBA inh: 95; FadD28 binding: inactive; Mtb FBA confirm: 114; GDH-TPI counter-2: 77

How did N#CCC(=O)Nc1ccc(C(=O)NCc2ccccn2)cc1 do in these assays?
Rv3671c protease: inactive; GDH-TPI counter-1: inactive; Mtb FBA inh: 27.0; FadD28 binding: inactive; Mtb FBA confirm: 114.0; GDH-TPI counter-2: 72.4

Results for C[C@@H]1CN([C@@H](C)CO)C(=O)Cc2cc(NC(=O)CCN3CCOCC3)ccc2O[C@H]1CN(C)S(=O)(=O)c1cccs1 ?
Mtb BioA inh: inactive

How did NS(=O)(=O)c1ccc(N/C=C\C(=O)c2cccc3ccccc23)cc1 do in these assays?
Rv3671c protease: inactive; GDH-TPI counter-1: inactive; Mtb FBA inh: inactive; FadD28 binding: inactive

How did CC(=O)O[C@H](COc1c2ccoc2cc2oc(=O)ccc12)C(C)(C)O do in these assays?
Rv3671c protease: inactive; Mtb BioA inh: inactive; GDH-TPI counter-1: inactive; Mtb FBA inh: 44.9; FadD28 binding: inactive; Mtb FBA confirm: inactive; GDH-TPI counter-2: inactive

What do the screens show for `O=c1cc(CN2CCc3ccccc32)c2ccc(O)cc2o1`?
Rv3671c protease: inactive; Mtb BioA inh: inactive; GDH-TPI counter-1: inactive; Mtb FBA inh: 41; FadD28 binding: inconclusive; Mtb FBA confirm: inactive; GDH-TPI counter-2: inactive

How did COC(=O)Cc1c(C)c2ccc(OC3CCCCC3=O)cc2oc1=O (stereo unspecified) do in these assays?
Mtb BioA inh: inactive; GDH-TPI counter-1: inactive; Mtb FBA inh: 103; FadD28 binding: inactive; Mtb FBA confirm: 140; GDH-TPI counter-2: 144

What do the screens show for `C[C@H](CO)N1C[C@H](C)[C@H](CN(C)C(=O)c2ccccc2F)Oc2cc(-c3ccc(F)cc3)ccc2S1(=O)=O`?
Mtb BioA inh: inactive

Results for CCCCNc1ccccc1C(=O)OCC(=O)Nc1ccc(S(N)(=O)=O)cc1 ?
Rv3671c protease: inactive; Mtb BioA inh: inactive; GDH-TPI counter-1: inactive; Mtb FBA inh: 48.1; FadD28 binding: inactive; Mtb FBA confirm: 33.7; GDH-TPI counter-2: 22.7

What do the screens show for `Cc1cc2[nH]c(=O)c3ccccc3n2n1`?
Rv3671c protease: inactive; Mtb BioA inh: inactive; GDH-TPI counter-1: inactive; Mtb FBA inh: inactive; FadD28 binding: inactive

How did CCC(C)[C@H](NC(=O)OC(C)(C)C)C(=O)N/N=C/c1ccc2cc(OC)ccc2n1 (stereo partly specified) do in these assays?
Rv3671c protease: inactive; GDH-TPI counter-1: inactive; Mtb FBA inh: 33.0; FadD28 binding: inactive; Mtb FBA confirm: active; GDH-TPI counter-2: 180.5

What do the screens show for `COCC#Cc1ccc2c(c1)O[C@@H](CN(C)Cc1ccccc1)[C@H](C)CN([C@H](C)CO)S2(=O)=O`?
Mtb BioA inh: inactive

What do the screens show for `O=C(CN1CCCCC1)Nc1nnc(-c2ccccc2)s1`?
Rv3671c protease: inactive; Mtb BioA inh: inactive; GDH-TPI counter-1: inactive; Mtb FBA inh: inactive; FadD28 binding: inactive

How did CCOc1cc(C2C3=C(CCCC3=O)N(CCC(=O)O)C3=C2C(=O)CCC3)ccc1OS(=O)(=O)c1ccc(C)cc1 do in these assays?
Rv3671c protease: inactive; Mtb BioA inh: inactive; GDH-TPI counter-1: inactive; Mtb FBA inh: 79; FadD28 binding: inactive; Mtb FBA confirm: 83; GDH-TPI counter-2: 72

How did COc1ccc2nc3oc(C(=O)NC4CCN(Cc5ccccc5)CC4)cc3cc2c1 do in these assays?
Rv3671c protease: inactive; Mtb BioA inh: inactive; GDH-TPI counter-1: inactive; Mtb FBA inh: 32; FadD28 binding: inactive; Mtb FBA confirm: inactive; GDH-TPI counter-2: inactive

How did Cc1ccc(Nc2nc(N)c([N+](=O)[O-])c(N3CCOCC3)n2)cc1C do in these assays?
Rv3671c protease: inactive; Mtb BioA inh: inactive; GDH-TPI counter-1: inactive; Mtb FBA inh: inactive; FadD28 binding: inactive

What do the screens show for `Cc1noc(C)c1S(=O)(=O)Nc1ccc2c(c1)CC(=O)N([C@H](C)CO)C[C@@H](C)[C@@H](CN(C)S(=O)(=O)c1cn(C)cn1)O2`?
Mtb BioA inh: inactive

How did C[C@@H](NC(=O)C[C@H]1CC[C@@H](NC(=O)C2CCC2)[C@H](CO)O1)c1ccccc1 do in these assays?
Mtb BioA inh: inactive

What do the screens show for `Cc1noc(C)c1NC(=O)N(C)C[C@@H]1Oc2ccc(NS(=O)(=O)c3cccs3)cc2C(=O)N([C@@H](C)CO)C[C@H]1C`?
Mtb BioA inh: inactive
